TWEAK-Fn14 inh = inhibitors of TWEAK-Fn14 interaction signaling | hit rate 2% among 360,000 | inhibition, % at 10 µM | TWEAK-stimulated Fn14 reporter cells, luciferase luminescence, 8 h; in the data active = inhibition above about 50%
Peg3 promoter = Peg3 promoter activity inhibition; hit rate 1.7% among 360,000; HeLa PEG-Prom luciferase reporter, luminescence, overnight; inhibition, % at 20 µM;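 active = inhibition of at least 50% at 20 µM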
TROY signal inh = inhibitors of TROY-dependent NF-kB signaling. Q293 LMP1-TROYcd NF-kB luciferase reporter, 4 h. inhibition, % at 10 µM. hit rate 0.98% among 360,000;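 active = compounds whose plate-normalised and pattern-corrected inhibition of the luciferase reporter signal at the single screening dose is 50% or more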
LMP1 NFkB inh = reduces LMP1-driven NF-kappaB luciferase signal | LMP1-induced NF-kappaB luciferase reporter cells, luminescence | inhibition, % at 12.5 µM | hit rate 0.69% among 350,000 | AID 504558; in the data active = inhibition above about 41%;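 note: 0% = neutral control wells and 100% = reference inhibitor control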
MITF TRPM1 inh = reduces MITF-dependent TRPM1 promoter luciferase signal; SK-MEL-5 TRPM1 promoter luciferase, 24 h; inhibition, % at 12.5 µM; hit rate 0.83% among 330,000; AID 488899;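 active = mean inhibition across replicates of 60% or more, whatever share of single replicates reaches that level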
Shn3 3UTR inh = inhibitors of Schnurri-3 3'UTR reporter in osteoblasts. Clone20 osteoblast Shn3 3'UTR firefly luciferase, 24 h. inhibition, % at 12.5 µM. AID 588674. hit rate 0.52% among 360,000;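 active = mean inhibition of at least 75% with every replicate also reaching 75%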;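 note: 0% = median of neutral control wells and 100% = pilot-screen positive control compound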
An asterisk follows results filed as active; ? = inconclusive; / = no result given. Shown are actives, neighbours in structure and some others; about 4.1% of the full set was active somewhere.

SMILES	TWEAK-Fn14 inh	Peg3 promoter	TROY signal inh	LMP1 NFkB inh	MITF TRPM1 inh	Shn3 3UTR inh
CN(c1ccccc1)S(=O)(=O)c1cccc2ccccc12	2	18	4	5	-4	-10
O=C(NNc1ccccc1Br)C(O)(c1cccc(C(F)(F)F)c1)c1cccc(C(F)(F)F)c1	73*	54*	57*	-5	19	54
COc1ccc(CCNc2cc(N3CCN(C(=O)c4ccccc4F)CC3)ccc2[N+](=O)[O-])cc1OC	93*	45	35	21	83*	88*
COCc1c(C(=O)Nc2cccc(S(=O)(=O)N3CCCCC3)c2)oc2ccccc12	39	22	3	2	3	86*
CC(=O)Nc1nc2c(ccc3ccccc32)s1	-21	-51	-21	-16	-6	-45
Cc1ccc(S(=O)(=O)N2CCN(C(=O)CSc3nccn3C)CC2)cc1	-23	-3	60*	0	-4	-9
O=C(CCNC(=O)c1ccccc1Cl)NCCc1ccc(C(F)(F)F)cc1	72*	-6	14	1	10	9
Cc1ccc(S(=O)(=O)Nc2ccccc2C(N)=O)cc1	-9	6	-3	-5	6	-30
COc1ccc(C(=O)/C=C/C(=O)N(CC(=O)NC2CCCCC2)Cc2ccccc2)c(O)c1	43	109*	3	-5	100*	95*
Cc1ccc(-c2cnc3ccccc3n2)cc1C	73*	-101	12	12	13	-3
CCc1ccc(-c2nc(CN3CCC(C(=O)N4CCN(c5ccccc5)CC4)CC3)c(C)o2)cc1	94*	88*	27	-13	17	53
CC(CCCC(C)(C)O)NC(=O)c1cc(COc2ccc3ncccc3c2)on1 (stereo not drawn)	23	7	17	10	11	90*
Cn1nnnc1Sc1ncnc2scc(-c3cccs3)c12	/	/	/	53*	88*	28
COc1cc(NC(=O)c2cccc3c(-c4cnn(C)c4)coc23)cc(OC)c1OC	44	78*	16	/	/	24
CCCn1c(=O)n(C)c(=O)c2c(SCC(=O)NC34CC5CC(CC(C5)C3)C4)nc(CC(C)C)nc21	0	27	-4	-39	68*	0
CC(=O)c1nn(-c2ccc(C(F)(F)F)cc2)c(=O)[nH]c1=O	12	4	-13	7	7	11
Cc1ccc(OCc2cc(C(=O)N3CCCC(O)C3)no2)cn1 (stereo not drawn)	10	-43	-32	0	-23	-21
CCOC(=O)OC(C)OC(=O)[C@@H]1N2C(=O)[C@@H](NC(=O)[C@H](N)c3ccccc3)[C@H]2SC1(C)C (stereo partly drawn)	-9	8	-8	56*	0	9
Cc1ccc(S(=O)(=O)CC(=O)Nc2ccc3nc(C)sc3c2)cc1	-2	-3	6	2	-2	7
COc1ncnc2c1ncn2CCCNCc1ccc(C)o1	-4	-10	-5	-2	/	-22
CCOC(=O)C1(Cc2ccc(Cl)cc2)CCN(Cc2cn(CC)nc2C)CC1	-5	9	12	17	-1	23
Cc1ccc(S(=O)(=O)N2CCN(CC3CC4C=CC3C4)CC2)cc1 (stereo not drawn)	-1	0	-9	-5	-6	24
Cn1/c(=N/NC(=O)c2ccccc2F)sc2ccccc21	-7	-170	-53	-30	13	-32
CNC(=O)/C(C#N)=C/c1cccc(Oc2ccccc2)c1	53*	-45	-80	1	3	-17
O=C(O)C/C(=C\c1ccc(N2CCOCC2)c([N+](=O)[O-])c1)c1nc2ccccc2s1	45	-36	52*	-9	-2	-43
SMILES	TWEAK-Fn14 inh	Peg3 promoter	TROY signal inh	LMP1 NFkB inh	MITF TRPM1 inh	Shn3 3UTR inh
Cc1cccn2c(=O)c3cc(S(=O)(=O)c4ccccc4)c(=N)n(Cc4ccco4)c3nc12	16	3	-15	-15	4	9
CCCOc1ccc(CSC(CC(=O)O)C(=O)O)cc1 (stereo not drawn)	-8	7	-7	0	-3	-21
Cc1[nH]c2ccccc2c(=O)c1C(=O)/C=C/c1ccccc1	88*	105*	64*	24	85*	50
COc1ccc(N(CC(=O)Nc2ccc3c(c2)OCCO3)S(=O)(=O)c2c(C)noc2C)cc1	65*	-14	3	2	8	10
O=C1CNC(=S)N1c1nc2ccccc2s1	0	0	-6	-5	1	6
O=C(CCCc1nc(-c2ccc(Cl)cc2)no1)NC1CCCCC1	28	16	-26	29	12	42
CC(O)C(=O)N/N=C/c1cccc2ccccc12 (stereo not drawn)	1	-21	-8	-13	12	1
Cc1ccc2c(c1)sc(=NC(=O)C1CC1)n2C	6	-220	-47	-24	-9	-56
COC(=O)c1ccc(C23CC4(C2)[C@H](CN(C)[C@@H]4c2ccccc2)C3c2ccc(Cl)nc2)cc1 (stereo partly drawn)	3	0	-2	1	8	16
c1ccc(Nc2ncnc3[nH]ncc23)cc1	-2	19	11	/	/	10
CC(=O)[C@@]1(O)C(C)CC2C3C=C(C)C4=Cc5c(cnn5-c5ccccc5)C[C@]4(C)C3C(O)C[C@@]21C (stereo partly drawn)	-35	64*	53*	-185	1	55
CCCCCc1cc(=O)oc2c(C(CCN3CCCCC3)c3ccc4c(c3)OCO4)c(OC)cc(OC)c12 (stereo not drawn)	-21	96*	12	-11	84*	-16
CN(C)CCCN(C(=O)c1ccc(C(=O)c2ccccc2)cc1)c1nc2ccc(F)cc2s1	-14	33	-89	-8	-9	-16
CCOc1ccc(-n2c(-c3ccccc3)c[n+]3c2CCCCC3)cc1	29	14	31	22	63*	?
COc1ccc(C2=CSC3=NCCN23)cc1Cl	-14	11	0	1	6	21
O=C(CC1CCC1)Nc1cccc2c([N+](=O)[O-])cccc12	19	-21	-37	/	/	19
S=C(NCCC(c1ccccc1)c1ccccc1)Nc1ccc(Cl)cc1	62*	55*	45	1	5	-3
CC(=O)NNc1ncnc2c1cnn2-c1ccc(C)c(Cl)c1	73*	-94	61*	-9	-28	3
Cc1ccc(NC(=O)c2ncn(CCCNCCCc3ccccc3)n2)cc1C	0	44	-18	-5	-20	-20
CC(=O)Oc1ccc(-c2cccc(C(=O)OCC(=O)Nc3ccccc3Oc3ccccc3)c2)cc1	19	22	-6	3	0	12

Bioassay records as filed in PubChem.
